This is an account of results in PubChem BioAssay (NCI).

Some test systems named below: SK-MEL-2 melanoma; EKVX NSCLC; SN12C renal; UO-31 renal; TK-10 renal; ACHN renal; CAKI-1 renal; A498 renal; CCRF-CEM leukemia; MOLT-4 leukemia; SR leukemia; RPMI-8226 leukemia; OVCAR-8 ovarian; OVCAR-5 ovarian; SK-OV-3 ovarian; IGROV1 ovarian; OVCAR-3 ovarian; HS 578T breast; NCI/ADR-RES ovarian.
Experiment in all cases: NCI-60 one-dose screen, 48 h (100 = growth as untreated, 0 = no growth, -100 = all killed)
What all share (settings): 10 µM unless noted

Structures are written as SMILES. About 83,000 compounds went through this panel and 20% of them were active in at least one assay; those are over-represented in the sample as a whole.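 Method: cells in 96-well plates; compound added at one concentration; 48 h incubation; percent growth measured; values under 10 scored active.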 Unmarked numbers belong to inactive results. Activity calls are given as the source filed them.

Take `C#CCOc1ccc(C2=NN(CC3CC3)C3N=C(Cl)c4ncn(CC5CC5)c4N23)cc1OCC#C` (centres undefined): the growth with SK-MEL-2 melanoma was 82.7%; with EKVX NSCLC, 80.1%; in the experiment with SN12C renal, 82.2%; with UO-31 renal it was 46.9%; in the experiment with TK-10 renal, 76%; in the experiment with ACHN renal, 62%. The growth in the experiment with CAKI-1 renal was 43.7%; in the experiment on A498 renal it was 50.9%; in the experiment with CCRF-CEM leukemia it was 64.3%; in the experiment on MOLT-4 leukemia, 61%; in the experiment on SR leukemia, 65.7%; in the experiment with RPMI-8226 leukemia it was 73.7%. Also, the growth was 71.6% with OVCAR-8 ovarian; 96.6% in the experiment on OVCAR-5 ovarian; 73.8% in the experiment with SK-OV-3 ovarian; 67.8% with IGROV1 ovarian; 90.4% in the experiment with OVCAR-3 ovarian; 79.4% in the experiment with HS 578T breast. In the experiment on NCI/ADR-RES ovarian, the growth is 85.3%.

As to `CCn1cc(-c2cc(-c3ccc(Cl)cc3)nc(N)n2)c(-c2ccc(Br)cc2)n1`, the growth in the experiment with SK-MEL-2 melanoma is 62.7%; in the experiment on EKVX NSCLC, 78.1%; in the experiment with SN12C renal it was 84.5%; with UO-31 renal, 67.7%; in the experiment on TK-10 renal it was 80.2%; in the experiment with ACHN renal, 46.9%. Moreover, the growth with CAKI-1 renal was 51.8%; in the experiment with A498 renal it was 92%; with CCRF-CEM leukemia, 82.9%; in the experiment on MOLT-4 leukemia it was 83.4%; with SR leukemia, 69.7%; in the experiment with RPMI-8226 leukemia, 66.2%. The growth is 84.9% in the experiment with OVCAR-8 ovarian; 68.7% in the experiment with OVCAR-5 ovarian; 68.1% with IGROV1 ovarian; 88.5% in the experiment on OVCAR-3 ovarian; 96.7% in the experiment with HS 578T breast; 80.3% with NCI/ADR-RES ovarian.

With `CCN(CC)c1ccc2cc(C(Nc3ccc(C)cc3)c3nnnn3C(C)(C)C)c(=O)oc2c1` (centres undefined), the growth in the experiment with SK-MEL-2 melanoma was 94.3%; with EKVX NSCLC it was 86.9%; with SN12C renal it was 91.8%; in the experiment on UO-31 renal it was 72.5%; with TK-10 renal, 90.7%; in the experiment on ACHN renal it was 98.2%. The growth in the experiment on CAKI-1 renal is 79.2%; in the experiment with A498 renal, 94.7%; with CCRF-CEM leukemia, 98.6%; with MOLT-4 leukemia, 65.5%; in the experiment with SR leukemia it was 94.5%; in the experiment on RPMI-8226 leukemia it was 87.4%. The growth in the experiment on OVCAR-8 ovarian was 98.4%; with OVCAR-5 ovarian, 101%; in the experiment with SK-OV-3 ovarian, 102%; in the experiment on IGROV1 ovarian it was 97.4%; with OVCAR-3 ovarian, 101%; in the experiment on NCI/ADR-RES ovarian it was 90.6%.

On to `O=C1NC(=O)C(Cc2ccccc2)(Cc2ccccc2)N1`, for which the growth is 102% with SK-MEL-2 melanoma; 101% in the experiment with EKVX NSCLC; 97.9% with SN12C renal; 93.6% with UO-31 renal; 89.4% with TK-10 renal; 109% in the experiment with ACHN renal. Besides, the growth in the experiment on CAKI-1 renal was 92.1%; in the experiment with A498 renal it was 102%; in the experiment with CCRF-CEM leukemia, 92.4%; with MOLT-4 leukemia it was 90.5%; with SR leukemia, 104%; with RPMI-8226 leukemia, 91%. Further, the growth was 104% with OVCAR-8 ovarian; 110% in the experiment on OVCAR-5 ovarian; 98.1% in the experiment on SK-OV-3 ovarian; 115% in the experiment on IGROV1 ovarian; 98.9% in the experiment on OVCAR-3 ovarian; 111% with HS 578T breast. Besides, the growth with NCI/ADR-RES ovarian is 101%.

Regarding `CC(C)=CC/C=C(/C)[C@H]1CC[C@]2(C)[C@@H]1CC[C@@H]1[C@@]3(C)CC/C(=N/O)C(C)(C)[C@@H]3CC[C@]12C`, the growth in the experiment with SK-MEL-2 melanoma was 59.2% [100 µM]; in the experiment on EKVX NSCLC, 72.2% [100 µM]; in the experiment with SN12C renal it was 41% [100 µM]; in the experiment with UO-31 renal, 58.3% [100 µM]; in the experiment on TK-10 renal it was 82% [100 µM]; in the experiment on ACHN renal, 54.3% [100 µM]. Also, the growth in the experiment with CAKI-1 renal was 57.4% [100 µM]; with A498 renal it was 88.8% [100 µM]; in the experiment with CCRF-CEM leukemia it was 38.4% [100 µM]; in the experiment with MOLT-4 leukemia it was 27.6% [100 µM]; in the experiment on SR leukemia it was 45.2% [100 µM]; in the experiment on RPMI-8226 leukemia, 52% [100 µM]. The growth in the experiment on OVCAR-8 ovarian was 40.8% [100 µM]; in the experiment on OVCAR-5 ovarian it was 80.6% [100 µM]; in the experiment with SK-OV-3 ovarian it was 68.8% [100 µM]; in the experiment with IGROV1 ovarian, 76.2% [100 µM]; in the experiment on OVCAR-3 ovarian it was 52.4% [100 µM]; in the experiment on HS 578T breast, 64.3% [100 µM]. In the experiment on NCI/ADR-RES ovarian, the growth is 63.9% [100 µM].

Turning to `O=C1/C(=C\c2cccn2Cc2ccccc2)c2ccccc2N1c1c(Cl)cccc1Cl`, the growth is 45.7% in the experiment with SK-MEL-2 melanoma; 38.8% in the experiment on EKVX NSCLC; 87.3% in the experiment on SN12C renal; 50.2% in the experiment with UO-31 renal; 22.9% in the experiment on TK-10 renal; 53.7% in the experiment on ACHN renal. The growth in the experiment with CAKI-1 renal was 55.8%; in the experiment with A498 renal it was 72.9%; in the experiment with CCRF-CEM leukemia, 92.9%; with MOLT-4 leukemia, 86.6%; with SR leukemia it was 90.6%; with RPMI-8226 leukemia, 60.2%. The growth in the experiment with OVCAR-8 ovarian was 90.8%; in the experiment on OVCAR-5 ovarian it was 38.7%; in the experiment with IGROV1 ovarian, 28.2%; with OVCAR-3 ovarian, 7.01% (active); in the experiment with HS 578T breast, 83.2%; in the experiment with NCI/ADR-RES ovarian, 70.9%.

Consider `CC(=O)n1cc(C=O)c2ccccc21`, for which the growth in the experiment with SK-MEL-2 melanoma is 97.9%; in the experiment on EKVX NSCLC it was 109%; with SN12C renal, 97.7%; in the experiment with UO-31 renal, 72%; in the experiment on TK-10 renal, 100%; in the experiment with ACHN renal, 106%. For the same compound, the growth is 100% with CAKI-1 renal; 113% in the experiment with A498 renal; 80.9% with CCRF-CEM leukemia; 91% with MOLT-4 leukemia; 97.3% in the experiment on SR leukemia; 97.6% with RPMI-8226 leukemia. Moreover, the growth was 86.7% in the experiment with OVCAR-8 ovarian; 104% in the experiment on OVCAR-5 ovarian; 116% in the experiment with SK-OV-3 ovarian; 112% in the experiment on IGROV1 ovarian; 104% in the experiment with OVCAR-3 ovarian; 96.4% in the experiment with NCI/ADR-RES ovarian.
